Compound activity as filed in PubChem.
WRN helicase inh: qHTS for Inhibitors of WRN Helicase; Potency, µM (top dose mostly 114 µM), for inactives: at the highest dose activity change, negative = inhibition, actives largely listed as inhibitors; WRN helicase unwinding, fluorescent forked duplex, kinetic; Bifunctional 3'-5' exonuclease/ATP-dependent helicase WRN (Homo sapiens), Q14191; 0.46% of 360,000 active; note: nearly all actives have a fitted effect of over 55% in size
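WRN at 20 nM final preincubated with compound 15 min at room temperature; reaction started with 100 nM fluorophore/quencher forked duplex oligonucleotide and 2 mM ATP final. Unwinding followed kinetically by red fluorescence (ex 525, em 598 nm).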
APEX1 inh: qHTS Assay for Inhibitors of the Human Apurinic/apyrimidinic Endonuclease 1 (APE1) | Potency, µM (series often up to 65.8 µM), for inactives: at the top dose activity change, negative = inhibition, hits mostly inhibitors | AID 2517, 2012 | 0.35% of 350,000 active | recombinant APE1, TAMRA/BHQ-2 abasic DNA cleavage fluorescence;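 note: plate controls were vehicle for no effect and reference inhibitor for full effect; nearly all actives have a fitted effect of over 55% in size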
Target sequence (P27695 whole entry, looked up): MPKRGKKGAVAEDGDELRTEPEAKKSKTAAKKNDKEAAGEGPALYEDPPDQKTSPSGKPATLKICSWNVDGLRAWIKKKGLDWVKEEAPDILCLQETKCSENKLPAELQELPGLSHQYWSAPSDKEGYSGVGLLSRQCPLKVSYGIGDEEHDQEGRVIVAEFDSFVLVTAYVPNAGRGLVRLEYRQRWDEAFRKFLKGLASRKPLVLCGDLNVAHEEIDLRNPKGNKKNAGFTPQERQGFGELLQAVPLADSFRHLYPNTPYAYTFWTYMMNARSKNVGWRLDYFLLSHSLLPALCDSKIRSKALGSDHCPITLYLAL
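Endonuclease cleavage of a quenched abasic-site DNA duplex (50 nM) by APE1 (0.75 nM) was tracked by TAMRA dequenching. Compounds were preincubated with enzyme 15 min at room temperature; data normalized to buffer-only and DMSO wells plus NSC13755 control.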
BLM helicase inh: qHTS Assay for Inhibitors of Bloom's syndrome helicase (BLM) | Potency, µM (titrated, usually from 56.1 µM), for inactives: at the highest dose activity change, negative = inhibition, most hits filed as inhibitors | 0.2% of 350,000 active | AID 2528, 2010 | recombinant BLM DNA unwinding, fluorescence dequenching | RecQ-like DNA helicase BLM (Homo sapiens), P54132;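 note: plate controls were vehicle for no effect and no enzyme for full effect; nearly all actives have a fitted effect of over 35% in size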
RECQ1 inh: qHTS Assay for Inhibitors of RecQ-Like Dna Helicase 1 (RECQ1). ATP-dependent DNA helicase Q1 (Homo sapiens), P46063. Potency, µM (series often up to 57.3 µM), inactives show at the top dose activity, negative = inhibition, hits mostly inhibitors. RECQ1 DNA unwinding, red fluorescence kinetic read. 0.54% of 240,000 active;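 note: plate controls were vehicle for no effect and no enzyme for full effect; nearly all actives have a fitted effect of over 30% in size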
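RECQ1T1 50 nM; forked duplex (20 bp + 30-nt ss tails) 200 nM, ATP 2 mM final; pH 8.0, 2 mM MgCl2, 2.5 ug/ml poly(dI-dC); 15 min compound preincubation; discontinuous kinetic read over 2 h at RT.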
L3MBTL1 block: qHTS Assay for the Inhibitors of L3MBTL1; Lethal(3)malignant brain tumor-like protein 1 (Homo sapiens), Q9Y468; AlphaScreen L3MBTL1–H3K9me1 peptide binding; Potency, µM (doses to about 57.1 µM), without a hit: top-dose activity, negative = inhibition, hits mostly inhibitors; 0.66% of 230,000 active; AID 485360, 2010; note: nearly all actives have a fitted effect of over 60% in size
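L3MBTL1 50 nM + b-AHA-H3(1-15)K9me1 75 nM, 30 min RT; compound added, 30 min RT; streptavidin donor/Ni-chelate acceptor beads 10 ug/mL each final, 30 min RT dark; AlphaScreen read.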
* marks the source's active call; other numbers are inactive results; i = inactive; ? = inconclusive; . = not tested or not shown; [ ] = another dose, or the depositor's remark. Sampled rows, rich in hits. Any-hit rate of the full collection: about 0.92%. Calls come from the whole dose curve; as a rule, active = well fitted curve in the direction sought with a large enough effect; inconclusive = small, poorly fitted or top-dose-only effect, or another doubt; inactive = no such curve, though single readings can be large; an effect the other way counts as inactive or inconclusive. Unless noted, % is set by controls: 0 for no effect and ±100 for the full control effect; potency is the fitted concentration of half-maximal effect.

SMILES	WRN helicase inh	APEX1 inh	BLM helicase inh	RECQ1 inh	L3MBTL1 block
CN(C)[C@@H]1C(=O)C(C(=O)NCN2CCCC2)=C(O)[C@@]2(O)C(=O)C3=C(O)c4c(O)cccc4[C@@](C)(O)C3CC12 (stereo partly specified)	.	2.51µM*	14.1µM*	3.16µM*	?
O=C(c1ccc(-n2cccn2)cc1)N1CCc2c([nH]c3ccccc23)C1c1ccccn1 (stereo unspecified)	-1.9%	-0.1%	12.6µM*	5.8%	-6.2%
Cc1ccc(N(CC(=O)Nc2ccc(C)c(Cl)c2)S(=O)(=O)c2cccs2)cc1	.	.	-9.0%	.	.
CC(C)(C)n1ncc2c(=O)n(Cc3c(Cl)cccc3Cl)cnc21	.	-1.0%	.	.	.
CCC(=O)c1ccc2c(c1)N(CCCN1CCN(CCO)CC1)c1ccccc1S2	.	.	-3.5%	.	.
COc1ccc(Cl)c(Cn2cnc3c(cnn3C(C)(C)C)c2=O)c1F	.	-3.7%	.	.	.
Cc1ccc(CNC(=O)CN2CCCN(Cc3ccc(F)cc3)S2(=O)=O)cc1	.	.	-3.9%	.	.
CC1=NN(c2ccc(C(=O)OC(C)C)cc2)C(=O)/C1=C\C=C\c1ccco1	-4.0%	7.7%	-11.8%	5.7%	6.31µM*
COC(=O)c1ccc(NCc2c(O)ccc(O)c2Br)cc1Cl	50.1µM*	.	.	.	.
CC(=O)NC(c1ccc(C)cc1)c1cc(Cl)c2cccnc2c1O (stereo unspecified)	-2.9%[57.1 µM]	0.5%	-5.9%	.	13.1%
C=C1c2cccc(OC)c2O[C@H](C(=O)OCC)[C@@H]1CC(CC)CCCC (stereo partly specified)	-12.0%	-30.8%	-8.3%[75.6 µM]	0.2%[81.1 µM]	21.7%
COC1=CC(=O)C(O)=C/C1=C\C=C\c1ccccc1	.	-1.3%	-6.5%	i	.
O=C(O)CSc1cc(NS(=O)(=O)c2cccc([N+](=O)[O-])c2)c2ccccc2c1O	39.8µM*	-4.8%	17.8µM*	-15.1%	?
CCc1nc2cccnc2n1-c1ccc(CC(=O)Nc2cccc(C)c2C)cc1	.	.	1.2%	.	.
CCN1/C(=C\c2ccc3cc(C)ccc3[n+]2CC)Sc2cc(C)c(C)cc21	44.7µM*	-0.2%	0.3%	?	?
N#C/C(=C\c1c[nH]c2ccccc12)C(=O)NC1CC1	-17.2%	6.9%	0.4%	.	-0.7%
Cc1c(NC(=O)/C(C#N)=C/c2ccccc2)c(=O)n(-c2ccccc2)n1C	-16.8%	9.5%	-0.7%	-8.5%	.
OCCN1CCN(c2cc(-c3ccccc3)c3ccccc3n2)CC1	79.4µM*	16.0%	6.8%	-0.4%	-8.6%
S=C(Nc1ccccc1)Nc1nc2ccccc2n1CCOc1ccccc1	-1.3%	-5.9%	-9.5%	-16.7%	10µM*
O=C(O)c1ccc(CSc2nnc(-c3cccc([S+](=O)([O-])NC4CCCC4)c3)n2-c2ccccc2)cc1	.	31.9%	.	.	.
Oc1ccc(/C=N/Nc2ccnc3cc(Cl)ccc23)cc1O	?	?	28.2µM*	-21.0%	.
Cc1ccc(S(=O)c2ccc([N+](=O)[O-])c3nonc23)cc1 (stereo unspecified)	79.4µM*	.	.	.	.
COC(=O)c1cc(O)c(O)c(O)c1	4.4%	14.1µM*	0.8%	-0.5%	?
CC1=C/C(=N\Nc2ccccc2[N+](=O)[O-])CC(C)(C)C1	-9.7%	-8.7%	-6.8%	-4.4%	14.1µM*
O=c1ccsn1Cc1ccccc1	50.1µM*	-4.2%	0.5%	-9.5%	.
SMILES	WRN helicase inh	APEX1 inh	BLM helicase inh	RECQ1 inh	L3MBTL1 block
O=C(O)c1ccccc1C(=O)Nc1cccc([N+](=O)[O-])c1	-1.4%	-0.1%	-3.3%	-7.4%	11.4%
Cc1ccc(CNC(=O)CCS(=O)(=O)c2ccc(Cl)cc2)cc1	-14.1%	2.0%	-0.4%	2.6%	-2.6%
CCc1ccc(S(=O)(=O)/N=C2\C=C(Nc3ccc(C(=O)O)cc3)C(=O)c3ccccc32)cc1	-18.2%[11.6 µM]	-15.2%	25.1µM*	.	.
Cc1noc(NS(=O)(=O)c2ccc(NC(=O)CSc3nc4ccccc4[nH]3)cc2)c1C	-27.7%	8.0%	-8.8%	i	.
N#CC(C#N)=C1C=CC=CN1/C(=C\c1ccco1)C(=O)c1ccc(-c2ccccc2)cc1	-25.6%	-1.8%	-13.0%	-9.5%	-26.2%
Cc1ccc(C)c(S(=O)(=O)Nc2cc(SCC(=O)O)c(O)c3ccccc23)c1	17.8µM*	-11.6%	15.8µM*	0.0%	?
COc1c(C2=CC(=O)N(C)C2=O)c2c(n1C)C(=O)c1ccccc1C2=O	.	-0.9%	-6.7%	5.4%	.
CC(C)(C)n1ncc2c(=O)n(Cc3ccccc3Cl)cnc21	.	1.2%	.	.	.
O=C(O)/C=C/c1cn(-c2ccccc2)nc1-c1ccc(-c2ccc([N+](=O)[O-])cc2)o1	50.1µM*	-4.2%	?	-3.6%	-9.3%
CCOC(=O)C(C)C(C)=O (stereo unspecified)	15.8µM*	7.6%	.	-2.0%	-0.3%
C[C@H](C(=O)O)c1ccc2cc(O)ccc2c1	.	9.0%	3.5%	-1.0%	.
CCN(CC)S(=O)(=O)c1cccc(C(=O)N/N=C/c2ccc(O)c(O)c2O)c1	25.1µM*	-14.8%	-22.3%	?	?
CC1=C(C)C(=O)N(c2ccccn2)C1=O	0.2%	2.7%	0.9%	i	7.1%
O=C(COc1ccc(/C=N/NC(=O)c2ccc(O)cc2)cc1)Nc1cccc([N+](=O)[O-])c1	?	0.7%	17.8µM*	-10.8%	20.6%
CCn1c(C)nc2cc(C(=O)N/N=C/c3ccc(O)c(O)c3O)ccc21	17.8µM*	-9.0%	6.31µM*	10.5%	2.24µM*
Cc1nc(N=Nc2cc(S(=O)(=O)O)ccc2S(=O)(=O)O)c(COP(=O)(O)O)c(C=O)c1O	.	15.8µM*	87.9%	-29.5%	.
O=C(C[n+]1ccccc1)Nc1c(Cl)cc(Cl)cc1Cl	-1.7%	2.0%	-23.9%	7.2%	11.2µM*
O=C(OC[C@H]1O[C@@H](OC(=O)c2cc(O)c(O)c(OC(=O)c3cc(O)c(O)c(O)c3)c2)[C@H](OC(=O)c2cc(O)c(O)c(OC(=O)c3cc(O)c(O)c(O)c3)c2)[C@@H](OC(=O)c2cc(O)c(O)c(OC(=O)c3cc(O)c(O)c(O)c3)c2)[C@@H]1OC(=O)c1cc(O)c(O)c(OC(=O)c2cc(O)c(O)c(O)c2)c1)c1cc(O)c(O)c(OC(=O)c2cc(O)c(O)c(O)c2)c1	.	0.0053µM*	.	.	0.1µM*
CCN1/C(=C/c2ccc3cc(C)cc(C)c3[n+]2CC)Sc2cc(C)ccc21	17.8µM*	1.1%	?	?	-1.8%
CCOc1cc(N2CCOCC2)c(OCC)cc1NC(=O)C(C)C	-3.7%	3.7%	-2.1%	i	.
CCC1(O)CC2CN(CCc3c([nH]c4ccccc34)[C@@](C(=O)OC)(c3cc4c(cc3OC)N(C)C3[C@]45CCN4CC=C[C@@](CC)([C@@H](OC(C)=O)[C@]3(O)C(=O)OC)[C@H]45)C2)C1 (stereo partly specified)	.	-1.4%	.	14.1µM*	.
CCC(C)c1cc([N+](=O)[O-])cc([N+](=O)[O-])c1OC(=O)OC(C)C (stereo unspecified)	.	19.6%	-7.6%	-18.6%	.
